The supplement of paper PMC12067093, “Discovery and optimisation of a covalent ligand for TRIM25 and its application to targeted protein ubiquitination” (Chemical Science, 2025)
About 21,000 targets were measured; listed, in parts, are those with the largest changes and a random draw of the rest.

Compound: Cc1cc(ccc1-c1ccccc1)C(=O)N1CCCN(CC1)C(=O)CCl [compound 10]
Assay: probe-labelled cysteine peptide fold change vs DMSO (competition) (log2 fold change); higher = less target engagement (more negative = stronger competition)
Conditions: THP-1, incubation time: 4 h
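Also: competitive profiling in live THP-1 cells: cysteine peptides tagged with an iodoacetamide desthiobiotin (IA-DTB) probe, intensity after compound treatment relative to DMSO-treated cells.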

Q: “PRPF19_Q9UMS4_5+16_SLICSISNEVPEHPCVSPVSNHVYER (UniProt Q9UMS4)” was tested. Which “probe-labelled cysteine peptide fold change” value (10 µM) did it give?
A: Its value is 0.0585.

Q: And the “probe-labelled cysteine peptide fold change” value (50 µM)?
A: The value was 0.103.

Q: With “RCHY1_Q96PM5_43_LCHDNNEDHQLDR (UniProt Q96PM5)” as the target, how does the “probe-labelled cysteine peptide fold change” value (10 µM) read?
A: The value was 0.344.

Q: What about the “probe-labelled cysteine peptide fold change” value (50 µM) of the same target?
A: Its value is 2.12.

Q: “PTPN11_Q06124_318_CNNSKPK (UniProt Q06124)” was tested. Which “probe-labelled cysteine peptide fold change” value (10 µM) did it give?
A: The value was -0.31.

Q: What about the “probe-labelled cysteine peptide fold change” value (50 µM) of the same target?
A: Its value is -1.11.

Q: How did the “probe-labelled cysteine peptide fold change” value (10 µM) turn out when “R3HCC1_Q9Y3T6_5_ALLCLDGVFLSSAENDFVHR (UniProt Q9Y3T6+R3HCC1)” was run?
A: Its value is 0.242.

Q: What about the “probe-labelled cysteine peptide fold change” value (50 µM) of the same target?
A: Its value is 0.0812.

Q: What does the source list for “QRSL1_Q9H0R6_278_LCIGIPK (UniProt Q9H0R6)”?
A: probe-labelled cysteine peptide fold change (10 µM): 0.155; probe-labelled cysteine peptide fold change (50 µM): 0.0481

Q: With “PSMB8_P28062_7_ALLDVCGAPR (UniProt P28062)” as the target, how does the “probe-labelled cysteine peptide fold change” value (10 µM) read?
A: Its value is -0.068.

Q: What about the “probe-labelled cysteine peptide fold change” value (50 µM) of the same target?
A: The value was -0.273.

Q: For “PRMT5_O14744_622_KVWYEWAVTAPVCSAIHNPTGR (UniProt O14744)”, which “probe-labelled cysteine peptide fold change” value (10 µM) is on record?
A: Its value is -0.0156.

Q: And the “probe-labelled cysteine peptide fold change” value (50 µM)?
A: The value was 0.0576.

Q: For “PRKDC_P78527_1507_QCLPSLDLSCK (UniProt P78527)”, which “probe-labelled cysteine peptide fold change” value (10 µM) is on record?
A: Its value is 0.0976.

Q: And the “probe-labelled cysteine peptide fold change” value (50 µM)?
A: Its value is -1.07.

Q: What does the source list for “REPIN1_Q9BWE0_433+436_VHSGERPFACEECGR (UniProt Q9BWE0)”?
A: probe-labelled cysteine peptide fold change (10 µM): -0.108; probe-labelled cysteine peptide fold change (50 µM): -0.289

Q: “PSMD11_O00231_257_YMLLCK (UniProt O00231)” was tested. Which “probe-labelled cysteine peptide fold change” value (10 µM) did it give?
A: Its value is 0.248.

Q: What about the “probe-labelled cysteine peptide fold change” value (50 µM) of the same target?
A: The value was 0.241.

Q: With “RFC3_P40938_32_NLVQCGDFPHLLVYGPSGAGKK (UniProt P40938)” as the target, how does the “probe-labelled cysteine peptide fold change” value (10 µM) read?
A: Its value is -0.11.

Q: And the “probe-labelled cysteine peptide fold change” value (50 µM)?
A: Its value is -0.186.

Q: Which results are given for “PRKCB_P05771_132+135_CDTCMMNVHKR (UniProt P05771)”?
A: probe-labelled cysteine peptide fold change (10 µM): -0.193; probe-labelled cysteine peptide fold change (50 µM): -0.881

Q: With “PREX1_Q8TCU6_836_LSLCEDSPMVTLTVDNVHLEHGVVYEYVSTAGVR (UniProt Q8TCU6)” as the target, how does the “probe-labelled cysteine peptide fold change” value (10 µM) read?
A: The value was -0.0714.

Q: What about the “probe-labelled cysteine peptide fold change” value (50 µM) of the same target?
A: The value was 0.185.

Q: Which results are given for “RAD54L2_Q9Y4B4_618_AFCVCCK (UniProt Q9Y4B4)”?
A: probe-labelled cysteine peptide fold change (10 µM): -0.173; probe-labelled cysteine peptide fold change (50 µM): -0.639

Q: With “RNF113A_O15541_202_WDYQPDICK<|>RNF113B_Q8IZP6_196_WDYQPDICK (UniProt Q8IZP6+O15541)” as the target, how does the “probe-labelled cysteine peptide fold change” value (10 µM) read?
A: The value was -0.0623.

Q: And the “probe-labelled cysteine peptide fold change” value (50 µM)?
A: Its value is -0.145.

Q: Which “probe-labelled cysteine peptide fold change” value (10 µM) does the source give for “RGMB_Q6NW40_226_ITIIFKAHHECTDQK (UniProt Q6NW40)” here?
A: The value was -0.0752.

Q: What about the “probe-labelled cysteine peptide fold change” value (50 µM) of the same target?
A: The value was -1.11.

Q: What does the source list for “RGS14_O43566_183_ECLLAEAEGR (UniProt O43566)”?
A: probe-labelled cysteine peptide fold change (10 µM): -0.0353; probe-labelled cysteine peptide fold change (50 µM): 0.16

Q: Which results are given for PUS7_Q96PZ0_319_CLMNFK (UniProt Q96PZ0)?
A: probe-labelled cysteine peptide fold change (10 µM): -0.0229; probe-labelled cysteine peptide fold change (50 µM): -0.239

Q: Which “probe-labelled cysteine peptide fold change” value (10 µM) does the source give for “PRKDC_P78527_2093_DPTVHDDVLELEMDELNRHECMAPLTALVK (UniProt P78527)” here?
A: Its value is -0.156.

Q: And the “probe-labelled cysteine peptide fold change” value (50 µM)?
A: The value was -0.199.

Q: “QDPR_P09417_161_GAVHQLCQSLAGK (UniProt P09417)” was tested. Which “probe-labelled cysteine peptide fold change” value (10 µM) did it give?
A: Its value is 0.0328.

Q: And the “probe-labelled cysteine peptide fold change” value (50 µM)?
A: Its value is 0.165.

Q: How did the “probe-labelled cysteine peptide fold change” value (10 µM) turn out when “RNF126_Q9BV68_13+16_YFCHCCSVEIVPR (UniProt Q9BV68)” was run?
A: The value was -0.268.

Q: What about the “probe-labelled cysteine peptide fold change” value (50 µM) of the same target?
A: Its value is -1.16.

Q: “PRR14L_Q5THK1_1483_DTESCTSPCLLGAPR (UniProt Q5THK1)” was tested. Which “probe-labelled cysteine peptide fold change” value (10 µM) did it give?
A: Its value is -0.528.

Q: And the “probe-labelled cysteine peptide fold change” value (50 µM)?
A: Its value is -1.12.

Q: What does the source list for “RBBP5_Q15291_100_LVSASTDNIVSQWDVLSGDCDQR (UniProt Q15291)”?
A: probe-labelled cysteine peptide fold change (10 µM): 0.121; probe-labelled cysteine peptide fold change (50 µM): 0.0651

Q: “RHOC_P08134_20_TCLLIVFSK<|>RHOA_P61586_20_TCLLIVFSK<|>RHOB_P62745_20_TCLLIVFSK (UniProt P62745+P61586+P08134)” was tested. Which “probe-labelled cysteine peptide fold change” value (10 µM) did it give?
A: The value was -0.323.

Q: And the “probe-labelled cysteine peptide fold change” value (50 µM)?
A: Its value is -0.507.

Q: What does the source list for “RANBP2_P49792_1749_CIACQCPSK (UniProt P49792)”?
A: probe-labelled cysteine peptide fold change (10 µM): 0.0505; probe-labelled cysteine peptide fold change (50 µM): 0.0953

Q: Which results are given for “PSMB3_P49720_19_NCVAIAADRR (UniProt P49720)”?
A: probe-labelled cysteine peptide fold change (10 µM): 0.0313; probe-labelled cysteine peptide fold change (50 µM): 0.234

Q: Which results are given for “RIF1_Q5UIP0_2450_LSCMANSVIK (UniProt Q5UIP0)”?
A: probe-labelled cysteine peptide fold change (10 µM): -0.0942; probe-labelled cysteine peptide fold change (50 µM): -0.14

Q: For “PTPRC_P08575_610_SCNLDEQQELVERDDEK (UniProt P08575)”, which “probe-labelled cysteine peptide fold change” value (10 µM) is on record?
A: The value was -0.427.

Q: And the “probe-labelled cysteine peptide fold change” value (50 µM)?
A: Its value is -1.12.

Q: Which results are given for “RHOG_P84095_18_TCLLICYTTNAFPK (UniProt P84095)”?
A: probe-labelled cysteine peptide fold change (10 µM): -0.108; probe-labelled cysteine peptide fold change (50 µM): 0.0979

Q: What does the source list for “RNF114_Q9Y508_64_KPVCGVCR (UniProt Q9Y508)”?
A: probe-labelled cysteine peptide fold change (10 µM): 0.0642; probe-labelled cysteine peptide fold change (50 µM): -0.0371

Q: Which results are given for “PSME1_Q06323_101_KKGEDEDKGPPCGPVNCNEK (UniProt Q06323)”?
A: probe-labelled cysteine peptide fold change (10 µM): -0.428; probe-labelled cysteine peptide fold change (50 µM): -1.54

Q: Which results are given for “PRKD2_Q9BZL6_169_CDGCGLNYHK (UniProt Q9BZL6)”?
A: probe-labelled cysteine peptide fold change (10 µM): -0.0725; probe-labelled cysteine peptide fold change (50 µM): 0.00149

Q: For “PRKCQ_Q04759_193_QCNAAIHK (UniProt Q04759)”, which “probe-labelled cysteine peptide fold change” value (10 µM) is on record?
A: The value was -0.474.

Q: And the “probe-labelled cysteine peptide fold change” value (50 µM)?
A: The value was -0.576.

Q: Which results are given for “RANBP9_Q96S59_707_QPPLALAMGQATQCLGLMAR (UniProt Q96S59)”?
A: probe-labelled cysteine peptide fold change (10 µM): 0.193; probe-labelled cysteine peptide fold change (50 µM): 0.216

Q: What does the source list for “PSMA7_O14818_91_ARVECQSHR (UniProt O14818)”?
A: probe-labelled cysteine peptide fold change (10 µM): -0.0556; probe-labelled cysteine peptide fold change (50 µM): 0.107

Q: Which “probe-labelled cysteine peptide fold change” value (10 µM) does the source give for “PRKCI_P41743_137_LYCANGHTFQAK (UniProt P41743)” here?
A: The value was -0.00179.

Q: What about the “probe-labelled cysteine peptide fold change” value (50 µM) of the same target?
A: The value was 0.0748.

Q: Which results are given for “PSME4_Q14997_718_QGYTLSCNLLHHLLR (UniProt Q14997)”?
A: probe-labelled cysteine peptide fold change (10 µM): 0.366; probe-labelled cysteine peptide fold change (50 µM): 0.173

Q: Which results are given for “RASSF5_Q8WWW0_225_NCLGMK (UniProt Q8WWW0)”?
A: probe-labelled cysteine peptide fold change (10 µM): -0.275; probe-labelled cysteine peptide fold change (50 µM): -0.844
